# Rows were chosen to be rich in hits. Some 19% of all compounds tested hit in one or more screens of this group.
# HT1080 IDH1KD tx – toxicity to HT-1080 IDH1 knockdown cells (counter line) | AID 686971 | actives 2% (n = 360,000) | Potency, µM (titrated, usually from 46.1 µM), without a hit: at the highest dose activity, negative = toxicity, hits mostly cytotoxic | HT-1080 IDH1 knockdown viability, ATP luminescence, 48 h;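 also: 0% = DMSO wells and -100% = cell-free medium wells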
#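 In this qHTS, HT-1080 cells depleted of IDH1 are exposed for 48 h at 37 °C to compound titrations. Toxicity is scored from CellTiter-Glo luminescence, with DMSO as full viability and medium alone as none.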
# DT40 TDP1 CPT – DT40-hTDP1 cell growth loss with CPT. AID 686979. chicken DT40 Tdp1-/-;hTDP1 cells + 20 nM CPT, ATP luminescence, 48 h. actives 12% (n = 420,000). Potency, µM (highest dose often 46.2 µM), for the others: at the highest dose activity change, negative = growth inhibition, hits mostly inhibitors; also: nearly all actives have a fitted effect of over 55% in size
#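 Chicken DT40 Tdp1-/- cells stably complemented with human TDP1 were seeded at 400 cells/well in medium containing 20 nM camptothecin, exposed to pin-transferred compounds, and grown at 37 °C for at least 48 hr. Viability was read as ATP luminescence.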
# KB-V1 MDR tox – kills drug-selected multidrug resistant KB-V1 cells. Potency, µM (titrated, usually from 46.1 µM), usual class: cytotoxic. KB-V1 MDR cells viability, CellTiter-Glo, 72 h. actives 3.4% (n = 400,000); also: nearly all actives have a fitted effect of over 60% in size
#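 KB-V1 cells (P-gp-expressing MDR subline of KB-3-1) in phenol-red-free DMEM with 10% FBS were exposed to library compounds over a concentration series for 72 h at 37 degrees C. Viability read by CellTiter-Glo luminescence; concentration-effect curves fitted after normalization.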
# KB-3-1 tox – KB-3-1 parental cell cytotoxicity; KB-3-1 viability, CellTiter-Glo ATP luminescence, 72 h; Potency, µM (doses to about 46.1 µM), usual class: cytotoxic; actives 1.4% (n = 400,000); also: nearly all actives have a fitted effect of over 60% in size
#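 Cytotoxicity in the drug-sensitive parental line KB-3-1 was scored as loss of CellTiter-Glo luminescence following 72 h incubation with compound. Values come from curve fitting of normalized concentration-response data.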
# TDP1 cell noCPT – qHTS for Inhibitors of human tyrosyl-DNA phosphodiesterase 1 (TDP1): qHTS in cells in absence of CPT; DT40 Tdp1-/- hTDP1 cells, no CPT, ATP luminescence, 48 h; Potency, µM (doses to about 46.2 µM), without a hit: at the highest dose activity change, negative = growth inhibition, most hits filed as inhibitors; actives 15% (n = 420,000); AID 686978, 2013; also: nearly all actives have a fitted effect of over 55% in size
#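 Luminescent ATP content (CellTiter-Glo) served as the growth readout. Knockout chicken DT40 cells expressing human TDP1 were exposed to compounds without camptothecin for a minimum 48 hr at 37 °C.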
# HT1080NT lethal – kills 2HG-producing HT-1080-NT fibrosarcoma cells | Potency, µM (highest dose often 46.1 µM), inactives show top-dose activity, negative = less viability, actives largely listed as cytotoxic | HT-1080-NT fibrosarcoma viability, CellTiter-Glo ATP luminescence, 48 h | AID 686970 | actives 1.6% (n = 360,000);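 also: NT is the 2HG producing partner of a matched IDH1 knockdown line; 0% = DMSO-treated cells and -100% = media-only wells without cells; nearly all actives have a fitted effect of over 55% in size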
#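 HT-1080-NT fibrosarcoma cells (2HG-overproducing), 750 cells/well in RPMI with 5% FBS, dosed after 2 h and incubated 48 h at 37C. CellTiter-Glo luminescence normalized to DMSO and no-cell wells; concentration-response curves fitted and classed.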
# An asterisk follows results filed as active; i = inactive; ? = inconclusive; · = no result given. Calls follow the shape of the dose curve; as a rule, active = well fitted curve in the direction sought with a large enough effect; inconclusive = small, poorly fitted or top-dose-only effect, or another doubt; inactive = no such curve, though single readings can be large; an effect the other way counts as inactive or inconclusive. Unless noted, % is scaled to controls: 0 for no effect and ±100 for the full control effect; potency is read from the fitted curve at half-maximal effect.
SMILES,HT1080 IDH1KD tx,DT40 TDP1 CPT,KB-V1 MDR tox,KB-3-1 tox,TDP1 cell noCPT,HT1080NT lethal
CC(=O)C(C(C)=O)C(c1ccccc1)c1nc2ccccc2[nH]c1=O (stereo unspecified),-1%,2%,i,i,11%,2%
COc1ccc(-c2cc(C(=O)OCC(=O)Nc3ccc4c(c3)OCO4)c3ccccc3n2)cc1,-7%,?,i,i,21µM*,-13%
Cc1cccc(OCCn2c(SCC(N)=O)nc3ccccc32)c1,·,?,i,i,21µM*,·
O=[N+]([O-])c1cccc2[nH]cnc12,·,1%,i,i,-2%,·
COc1cccc(C(=O)Nc2ccc(C(=O)OCc3cc(=O)n4nc(C5CC5)sc4n3)cc2)c1,·,-7%,·,·,-14%,·
O=C(/C=C/c1ccc2c(c1)OCO2)Nc1nc(-c2ccccc2)cs1,?,?,?,7.3µM*,?,-1%
COc1cc(OC)cc(-c2nnc(SCC(=O)N3CCC(C)CC3)o2)c1,·,?,i,i,?,·
CCOc1ccccc1NC(=O)C1CCN(S(=O)(=O)c2ccc3[nH]c(=O)oc3c2)CC1,·,?,i,i,?,·
CCCCn1cnc2c([nH]c3ccccc32)c1=O,-8%,1%,i,i,-19%,-4%
O=C(CSc1ccccc1)N1CCN(S(=O)(=O)c2ccccc2)CC1,-3%,10%,i,i,-5%,10%
O=C(CNC(=O)c1ccccc1F)NCCc1ccccc1F,-3%,-4%,i,i,17%,-1%
CCCc1nnc(SCC(=O)Nc2cccc(Cl)c2Cl)o1,18%,1%,i,i,2%,17%
CCN(CC)S(=O)(=O)c1ccc2oc(C(=O)Nc3ccc(OC)cc3OC)c(C)c2c1,11%,18µM*,i,i,12µM*,2%
CC(Nc1n[nH]c(=O)[nH]c1=O)C(=O)N/N=C/c1cccs1 (stereo unspecified),16%,-2%,i,i,-6%,14%
CC(=O)Nc1ccc(NC(=O)c2cc(C3CC3)nc3c2cnn3C(C)C)cc1,-10%,29µM*,i,i,?,-11%
Cc1cc(Cl)ccc1NC(=S)NCc1cccs1,?,-4%,?,i,?,18µM*
Cc1ccccc1NC(=O)c1csc2c1CCCC2,?,5.8µM*,?,i,21µM*,?
CC(/C=C1\SC(=S)N(CC(=O)N2CCN(c3ccccc3)CC2)C1=O)=C\c1ccccc1,0%,21µM*,i,i,21µM*,-1%
O=S(=O)(c1ccc(Cl)c(C(F)(F)F)c1)N1CCN(c2ccccn2)CC1,1%,0%,?,i,-23%,-1%
CCCCN(CCCC)CP(=O)(c1ccccc1)c1ccccc1,?,16µM*,i,i,15µM*,?
CCOc1ccc(N(CC(=O)NCc2ccc(C)cc2)S(=O)(=O)c2c(C)noc2C)cc1,·,-26%,i,i,-24%,·
CCN1CCc2nc3ccccc3c(C(=O)Nc3ccc(C#N)cc3)c2C1,3%,?,i,i,?,-3%
CCOC(=O)c1cc(-c2ccc(OC)c(S(=O)(=O)N3CCN(c4ccccc4)CC3)c2)on1,·,16µM*,i,i,21µM*,·
COC(=O)C1=C(C)N(Cc2ccccc2)C(=NCc2cc(OC)c(OC)c(OC)c2)N[C@H]1c1ccc(Br)cc1,?,13µM*,i,i,18µM*,-21%
Cn1c(/C=C/c2cccc([N+](=O)[O-])c2)nc2ccccc2c1=O,5%,-25%,i,i,1%,2%
SMILES,HT1080 IDH1KD tx,DT40 TDP1 CPT,KB-V1 MDR tox,KB-3-1 tox,TDP1 cell noCPT,HT1080NT lethal
CCOc1ccc2nc(NC(=O)c3ccc(C)o3)sc2c1,?,?,?,?,18µM*,-9%
O=C(c1ccc(CSc2nc3ccncc3[nH]2)cc1)N1CCN(c2cccc(Cl)c2)CC1,-30%,9.2µM*,i,?,7.3µM*,-14%
Cc1ccc(NC(=O)CSc2nc(-c3ccccc3Cl)nc3cc(=O)[nH]n23)c(C)c1,·,?,i,i,?,·
Clc1ccc(-c2nc3ccccc3n2OCc2ccccc2)cc1,3%,21µM*,i,i,21µM*,2%
COc1cc(C(O)c2nc(-c3ccncc3)cs2)ccc1F (stereo unspecified),?,?,?,i,23µM*,-21%
c1ccc(C2C3=C(Nc4ncnn42)c2ccccc2CCC3)cc1 (stereo unspecified),-26%,7%,18µM*,i,-4%,-4%
CCN1C(=O)c2cccc3c(S(=O)(=O)Nc4ccccc4)ccc1c23,-18%,?,12µM*,?,?,-5%
CCCC[C@@H]1CC2=C(C(=O)OC(C)(C)O2)[C@@H](c2ccc(F)cc2)O1,0%,-20%,i,i,?,1%
O=C(NCCCN1CCN(c2ccccc2)CC1)C1CCCN(c2ncnc3c2nc2n3CCCCC2)C1 (stereo unspecified),2%,23µM*,i,i,?,15%
O=C(NCc1cccs1)C1CCN(C(=O)N2CCOc3ccc(Cl)cc32)CC1,·,?,i,i,?,·
CCOC(=O)c1ccc(NC(=O)c2ccc3c(c2)NC(=O)c2ccccc2S3)cc1,·,-19%,?,i,0%,·
Cc1onc(-c2c(F)cccc2Cl)c1C(=O)OCC(=O)NC(c1ccccc1)c1ccccc1,?,?,6.5µM*,i,?,-24%
COc1ccc(Cl)cc1C1CC(=O)Nc2cc3c(cc21)OCCO3 (stereo unspecified),·,0.65µM*,·,·,0.37µM*,·
Clc1ccc(Cn2ncc3c(N4CCCCC4)ncnc32)cc1,-11%,16µM*,?,i,21µM*,-7%
Clc1ccc(-c2cn3cc(Cl)ccc3n2)cc1,0%,-2%,i,i,-11%,-1%
